Hits are enriched below; roughly 6.6% of the tested compounds scored in any of these assays.
Spn DPM-DC inh: inhibitors of Streptococcus pneumoniae diphosphomevalonate decarboxylase; purified DPM-DC, PK/LDH coupled NADH fluorescence; calls only at 10 µM; 65,000 tested, 0.49% active; AID 556;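 active means the 320 compounds with the highest percent inhibition in the single-dose primary screen, excluding strongly autofluorescent ones, cut at about 32% in these data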;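 further: kinetic rate of NADH fluorescence loss reporting ADP formed by the decarboxylase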
PMK inhibit: S. pneumoniae PMK inhibition; purified PMK, PK/LDH-coupled NADH absorbance 340 nm; 65,000 tested, 0.49% active; inhibition, % at 10 µM;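 active means top-ranked compounds by inhibition in the single 10 µM screen, taking a fixed number of the strongest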
NADH enzymes: inhibitors of enzymes used to reach an NAD/NADH endpoint; coupled PK/LDH NADH assays, four targets; IC50, µM (series often up to 10 µM); 65,000 tested, 0.02% active;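 active means single-dose screening hits from any of four coupled enzyme assays that gave an IC50 when retested across doses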;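 further: the DPM-DC format reads NADH fluorescence rather than 340 nm absorbance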
Spn MK inh: S. pneumoniae mevalonate kinase inhibition | purified MK, PK/LDH-coupled NADH absorbance 340 nm | inhibition, % at 10 µM | AID 555 | 65,000 tested, 0.48% active;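 active means ranked among the strongest by inhibition in the single 10 µM screen, a fixed top-ranked set picked for dose follow-up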
Fluor 339 460: intrinsic fluorescence of library compounds, ex339/em460 – biochemical, MLSMR library, data from DPM-DC assay, artefact control, profiling panel; AID 709; compound autofluorescence, ex339/em460 nm, NADH buffer; active compounds read high; 1 = no-compound wells, NADH background; 65,000 tested, 5.5% active; fluorescence fold increase at 10 µM;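 active means at 10 µM, mean starting fluorescence two-fold or more over control wells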;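 further: signal is the first read of a kinetic run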
Of the large screens only hits and unclear results are named; the others gave an inactive call; [ ] = dose if it differs, or a comment.

COc1cc(C2Nc3cccc4cccc(c34)N2)ccc1OC(C)=O	none
CCCc1cc(Nc2c(C)n(C)n(-c3ccccc3)c2=O)n2c(nc3ccccc32)c1C#N	none
Cc1cc(C)n2nc(SCC(=O)NCc3ccco3)nc2n1	PMK inhibit 30
O=C(CSc1nc2ccccc2c(=O)n1Cc1ccco1)NCc1ccccc1	none
COC(=O)c1cc2c(s1)-c1ccccc1OC2	Fluor 339 460 2.1 (not shown: Spn DPM-DC inh)
Cc1nc(NCc2ccco2)c(C#N)c2c1COC(C)(C)C2	Fluor 339 460 2.72
COc1ccc(C2C(C(=O)N3CCOCC3)CCC(=O)N2c2cc(OC)c(OC)c(OC)c2)cc1 (stereo unspecified)	none
CCc1c(C)c(C#N)c2nc3ccccc3n2c1Nc1c(C)n(C)n(-c2ccccc2)c1=O	Spn DPM-DC inh active
Cc1ccc(-n2nc(-c3ccc(N)cc3)cc2N)cc1	none
CCOc1ccccc1N1CCN(Cc2cccc(OC)c2OC)CC1	Spn MK inh 49
Cc1ccc(C)c(NC(=O)C2CC(O)CN2C(=O)OC(C)(C)C)c1 (stereo unspecified)	none
CCOCCCn1c(=N)c(C(=O)NCCN2CCOCC2)cc2c(=O)n3cccc(C)c3nc21	Fluor 339 460 5.2 (not shown: Spn DPM-DC inh)
CCOC(=O)c1cnc(-n2nc(C)cc2C)nc1NC	none
COc1ccc(S(=O)(=O)N(C)CC(=O)NCc2cccnc2)cc1C	none
Cc1ccc2[nH]c(=O)c(CN(CCN3CCOCC3)C(=O)Nc3ccccc3F)cc2c1	Spn MK inh active
CCOC(=O)N1CCN(C(=O)c2ccc3c(=O)n(Cc4ccc(Cl)cc4)c(=S)[nH]c3c2)CC1	none
CC(C)(C)C(=O)Cn1c(=O)n(CC2CCCO2)c(=O)c2ccccc21 (stereo unspecified)	none
COc1cccc2[nH]c3c(N4CCCC(C)C4)ncnc3c12 (stereo unspecified)	Fluor 339 460 3.4 (not shown: Spn DPM-DC inh)
O=C(c1cccnc1)N1CCc2ccccc2C1	PMK inhibit 34
OC(CNCCc1ccccc1)c1ccccc1 (stereo unspecified)	none
Cc1ccc2cc(CCNC(=O)CC(C)(C)C)c(=O)[nH]c2c1C	Fluor 339 460 2 (not shown: Spn DPM-DC inh)
CNc1cccccc1=S	none
O=C1CCCC2=C1C(c1ccncc1)c1c(nc(SCc3ccccc3)[nH]c1=O)N2 (stereo unspecified)	Fluor 339 460 2.2 (not shown: Spn DPM-DC inh)
COc1cc(OC)c(OC)cc1/C=N/n1c(C)nnc1C	Fluor 339 460 2.16 (not shown: Spn DPM-DC inh)
Cc1ccc2oc(=O)c3cnn(CC(=O)NC4CCN(Cc5ccccc5)CC4)c3c2c1	Spn DPM-DC inh active
COc1ccc2c(c1)c(=O)oc1cc(OCC(=O)N3CCCC(C)C3)ccc12 (stereo unspecified)	Fluor 339 460 3.91 (not shown: Spn DPM-DC inh)
COc1ccc(N2CCCn3c2nc2c3c(=O)n(CCc3ccccc3)c(=O)n2C)cc1	none
CCn1c(Cc2ccc(OC)cc2)nnc1SCC(=O)Nc1cccc(C(=O)OC)c1	none
CCOP(=O)(c1ccc(N(C)C)cc1)C(O)c1ccc(Cl)cc1 (stereo unspecified)	none
CCOC(=O)C1CCCCN1C(=O)CCc1c(C)nc2cc(-c3ccccc3)nn2c1C (stereo unspecified)	none
O=C(COc1ccc2c(c1)CCC2)N1CCc2ccccc21	none
CCOC(=O)CC1=CC(C)(CC(=O)OCC)C(C#N)(C#N)C(N)=C1C#N (stereo unspecified)	none
CCN(CC)S(=O)(=O)c1cccc2cc(C(=O)O)c(O)cc12	Fluor 339 460 2.1
CCOC(=O)c1nn(-c2ccccc2C)c(=O)c(C#N)c1C	none
CCc1nnc(NC(=O)C2CCCN2S(=O)(=O)c2ccc(F)cc2)s1 (stereo unspecified)	none
CCOC(=O)C1CCN(S(=O)(=O)c2ccc(C(=O)OC)cc2)CC1	none
COc1cccc(/C=N\n2c(C)nnc2C)c1OC	Spn DPM-DC inh active
CC1CCC2(CC1)NC(=O)N(CC(=O)NC(=O)NC1CCCC1)C2=O (stereo unspecified)	none
CCn1cc(C(=O)NC2CCCCC2C)c(=O)c2ccc(C)nc21 (stereo unspecified)	none
CCc1ccc2[nH]c(=O)c(CN(CCN(CC)CC)C(=O)NC3CCCCC3)cc2c1	none
O=C(CSc1nccc(=O)[nH]1)Nc1ccc(Br)c(Cl)c1	none
Cc1cc2ccccc2c(=O)[nH]1	none
c1ccc(N2CCN(Cc3ccsc3)CC2)nc1	none
COC(=O)C1=C(NC(=O)c2ccc(C)c(C)c2)CCS1	Fluor 339 460 2.71
CCCOc1ccc(C2C(C(=O)OC)=CN(CCOC)C=C2C(=O)OC)cc1	Fluor 339 460 2.56 (not shown: Spn DPM-DC inh)
Cc1c2c(nc3c(C(=O)NC4CCCCC4C)cnn13)CCCC2 (stereo unspecified)	PMK inhibit 29, Fluor 339 460 4.4 (not shown: Spn DPM-DC inh)
COCCCn1c2nc3ccccc3nc2c2c(=O)n(CC3CCCO3)cnc21 (stereo unspecified)	Fluor 339 460 2.3 (not shown: Spn DPM-DC inh)
CCOC(=O)C1CCN(c2nc3cc(OC)ccc3cc2C#N)CC1	Fluor 339 460 2.09
COc1cc2ccccc2cc1C(=O)OCC(=O)N1CCOCC1	Fluor 339 460 5.1 (not shown: Spn DPM-DC inh)
CN(C)S(=O)(=O)c1ccc2c(c1)C(CC(=O)O)NC2=O (stereo unspecified)	none
O=C(Nc1ccc2oc(-c3cccnc3)nc2c1)c1cccnc1	none
N#Cc1c(N)nc2c(c1-c1ccncc1)CCCCCC2	Fluor 339 460 2.1
N=c1c(S(=O)(=O)c2ccccc2)cc2c(=O)n3ccccc3nc2n1Cc1ccco1	Fluor 339 460 4.01 (not shown: Spn DPM-DC inh)
CCOC(=O)CSc1cccc2cccnc12	Fluor 339 460 3.6 (not shown: Spn DPM-DC inh)
c1ccc(-c2cn3c4c(sc3n2)CCCC4)cc1	none
CCCCCNC(CC(=O)Nc1ccc(OC)cc1)C(=O)O (stereo unspecified)	none
Cc1c(C(=O)OC(C)CCN(C)C)oc2ccccc12 (stereo unspecified)	none
O=C(Cn1c(=O)oc2ccccc21)N1CCN(c2ccc(N3CCOCC3)nn2)CC1	Fluor 339 460 2.12 (not shown: Spn DPM-DC inh)
O=C1CCCC2=C1C1(CCCC1)N=C(Nc1nc3ccccc3s1)N2	Fluor 339 460 2
Cc1cc(N2CCCCC2)n2nc(C)c(-c3ccccc3)c2n1	none
COC(=O)c1ccc(-c2ccc(CNCC(O)c3ccccc3)o2)cc1 (stereo unspecified)	Fluor 339 460 2.9 (not shown: Spn DPM-DC inh)
Cc1ccc(-c2cc(C(=O)N3CCN(c4ncccn4)CC3)c3ccccc3n2)cc1	none
CCCCC(=O)Nc1ccc2oc(-c3ccncc3)nc2c1	Fluor 339 460 3.7 (not shown: Spn DPM-DC inh)
COc1ccc(CCn2c(=N)c(C(=O)NCc3ccco3)cc3c(=O)n4ccccc4nc32)cc1	none
CC(=O)NC(C)C(=O)OCC(=O)Nc1ccc(Br)cc1 (stereo unspecified)	none
CCN(CC)S(=O)(=O)c1ccc(NC2c3ncccc3C(=O)N2Cc2ccccc2)cc1 (stereo unspecified)	Spn MK inh 50
Cc1ccccc1Nc1cc2ccccc2c(=O)[nH]1	Fluor 339 460 2.75 (not shown: Spn DPM-DC inh)
COC(=O)CC1C(=O)NCCN1C(=O)Nc1ccccc1 (stereo unspecified)	none
CN1CCCc2cc3c(C(F)(F)F)cc(=O)oc3nc21	Fluor 339 460 2.2 (not shown: Spn DPM-DC inh)
Cc1cc(N2CCCCC2)n2ncc(-c3ccc(Cl)cc3)c2n1	Fluor 339 460 3.7 (not shown: Spn DPM-DC inh)

High-throughput results (PubChem BioAssay)
